# Source: PubChem BioAssay
# Rows were chosen to be rich in hits. Some 12% of all compounds tested hit in one or more screens of this group.
# Sm TGR inh: inhibitors of Schistosoma mansoni thioredoxin glutathione reductase; purified TGR, DTNB reduction, TNB absorbance 405 nm; AID 485364; Q962Y6; hit rate 3% among 360,000; Potency, µM (top dose mostly 114 µM), for inactives: at the highest dose activity change, negative = inhibition, usual class: inhibitors; active = well fitted inhibition curve with a large enough effect; inconclusive = small, poorly fitted or top-dose-only effect; inactive = no such curve, though single readings can be large or run the other way; note: potency is the fitted concentration of half-maximal effect; % is set by controls: 0 for no effect and ±100 for the full control effect; nearly all actives have a fitted effect of over 60% in size
#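 TGR 20 nM + NADPH 100 uM (dispensed conc.), cpd preinc 15 min RT; start with NADPH (500 uM addition) then DTNB (15 mM addition). Kinetic TNB absorbance, 405 nm filter. Four-parameter Hill fit across titration.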
# FMDV inh: antivirals against foot and mouth disease virus; FMDV antiviral cell-based qHTS; Potency, µM (doses to about 57.9 µM), for the others: at the top dose activity change, negative = inhibition, actives largely listed as inhibitors; hit rate 1.2% among 410,000; AID 1159524; calls by dose curve; tested in HEK293T cells; note: read-out not given here; potency is the fitted concentration of half-maximal effect; % is set by controls: 0 for no effect and ±100 for the full control effect; nearly all actives have a fitted effect of over 45% in size
# CHX counter: affects cycloheximide protein synthesis inhibition readout, counter-screen; cell reporter, cycloheximide protein synthesis inhibition counterscreen; max response, %; hit rate 12% among 300,000; AID 2314; in the data active = max response mostly above about 13%, no sharp cut-off; inactive = mostly below about 14%; note: read at 38.3 µM for the half of the compounds with a filed dose; 0% is about no effect
# Shiga toxin inh: Shiga toxin inhibition | inhibition, % at 38.7 µM | AID 2315 | hit rate 9.2% among 290,000 | Vero cells, Shiga toxin protein synthesis inhibition reporter; in the data active = inhibition mostly above about 28%, no sharp cut-off; inactive = mostly below about 43%; note: 0% is about no effect
# The depositor's hits bear a star; ? = inconclusive; nt = no result shown; + = active, no number; [ ] = dose if it differs, or a comment.
SMILES,Sm TGR inh,FMDV inh,CHX counter,Shiga toxin inh
CCOC(=O)c1ccc(N2Cc3ccccc3C2)cc1O,-18.8%,nt,46.2*,65.2*
Cc1ccccc1CC(=O)Nc1ccc2c(c1)CCC2,-3.4%,25.9%,12.6,8.9
Cc1ccc2nc(N(CCN(C)C)C(=O)c3ccc4ccccc4c3)sc2c1,-2.9%,4.5%,24.0,16.7
CCOc1ccc(NC(=O)NC2CCCCCCC2)cc1,-7.0%,21.5%,50.8*,91.4*
COCCCN=Cc1c(C)[nH]n(-c2ccc(Br)c(C)c2)c1=O,-13.5%,-50.9%,49.4*,37.8*
CC(C)OC(=O)c1cc(-c2ccc(C=O)o2)ccc1Cl,?,-18.4%,11.0*,21.2
CCOc1ccccc1NC(=O)[C@@H](NC(=O)c1cccc(S(=O)(=O)N2CCOCC2)c1)C(C)C,6.4%,-1.7%,2.2,26.6
CCc1ccc(-c2cc(C(=O)N/N=C/c3ccco3)[nH]n2)cc1,5.2%,17.3%,-3.8,-9.2
COc1ccc(N=CC2=C(O)CC(C)(C)CC2=O)cc1,1.4%[11.4 µM],24.8%,36.3*,64.8*
O=C(O)/C=C/C(=O)Nc1ccc2c(c1)C(=O)c1ccccc1C2=O,50.1µM*,42.1%,62.2*,134.7*
COc1cccc(NC(=O)CNC(=O)Cn2c(C)cc3ccccc3c2=O)c1,5.6%,-5.2%,nt,nt
COc1ccc(CCNC(=O)Cc2cc(OC)c(OC)cc2Br)cc1OC,-7.1%,-15.3%,15.8*,20.2
CN(C)C(=O)CCC(=O)NCC1Cc2cccc(-c3ccccc3C(F)(F)F)c2O1 (stereo not given),nt,-15.7%,nt,nt
CCOC(=O)c1c(N)n(-c2ccc(Cl)c(Cl)c2)c2nc3ccccc3nc12,10.7%,-22.1%,nt,nt
Cc1ccc(NC(=O)N2CCc3ccccc32)cc1,0.0%,-55.1%,20.8*,20.4
Cc1noc(NS(=O)(=O)c2ccc(NC(=O)CSc3nc4c(cc3C#N)CCCC4)cc2)c1C,0.0%,-15.7%,-2.5,-4.1
COCC(=O)Nc1cc(C(=O)N2CCCOc3c(cccc3OC)C2)c2c(c1)nc(C1CCC1)n2C,nt,-2.5%,nt,nt
CCOC(=O)Cn1c(=O)n(-c2cccc(Cl)c2)c2nc(-c3ccccc3Cl)nc(C(N)=O)c21,-18.4%,-20.8%,nt,nt
COc1ccc(S(=O)(=O)N2CCCC(C(=O)Nc3ccc(OC)c(OC)c3)C2)cc1 (stereo not given),-1.9%,?,-2.1,-0.5
O=C(CNC(=O)c1ccco1)Nc1ccc(F)cc1,0.7%,27.4%,12.1,52.0
C=CCn1c(SCC(=O)Nc2sccc2C(N)=O)nc2sc(CC)cc2c1=O,6.9%,25.1µM*,5.5,2.0
Cc1ccc(C(=O)COC(=O)c2ccc(O)cc2)cc1,8.6%,17.2%,33.1*,93.9*
CNc1ccc(Br)cc(C(=O)/C=C/c2cccc(OC)c2)c1=O,3.16µM*,?,12.8*,-35.5
O=C(NCCc1ccc(Cl)cc1)c1cnc2n(c1=O)CCS2,2.7%,28.4%,40.6*,+
COCCN(C(=O)c1ccco1)c1nc(-c2ccc(OC)cc2)cs1,nt,3.9%,nt,nt
SMILES,Sm TGR inh,FMDV inh,CHX counter,Shiga toxin inh
CCOc1ccc(NC(=O)Cn2c(=O)n(-c3ccc(C)cc3)c(=O)c3cc(OC)c(OC)cc32)cc1,4.1%,-19.5%,nt,nt
CCOCCc1nn2c(=O)cc(COC(=O)C(CC)c3ccccc3)nc2s1 (stereo not given),-5.0%,-25.1%,nt,nt
O=c1[nH]c(-c2ccccn2)nc2sc(-c3ccccc3)cc12,1.2%,-66.7%,48.8*,118.4*
CN(C)CCN(C(=O)c1ccc(S(=O)(=O)N2CCCC2)cc1)c1nc2ccc(Br)cc2s1,-11.0%,2.2%,29.9*,56.5*
O=[N+]([O-])c1c(Nc2ccccc2O)cc(Cl)c2nonc12,0.631µM*,10µM*,-10.0,1.2
COc1ccc(C(=O)N/C(=C/c2ccco2)C(=O)N2CCCCCC2)cc1,44.7µM*,12.4%,8.8,-6.3
O=C(CCCCn1c(=O)c2ccccc2n(Cc2cccc(F)c2)c1=O)NCc1ccc2c(c1)OCO2,-0.6%,-0.6%,nt,nt
CCN(CC)CCCNC(=O)c1nn(-c2ccc(OC)c(Cl)c2)c(=O)c2c1c1ccccc1n2C,8.5%,-2.5%,nt,nt
CCCCn1cc(S(=O)(=O)c2ccc(C)c(C)c2)c(=O)c2cc(F)c(N3CCN(C)CC3)cc21,2.3%,6.0%,nt,nt
CC(=O)c1cccc(NC(=O)c2cc(C)nc3c2c(C)nn3-c2cccc(Cl)c2C)c1,0.9%,?,nt,nt
CCOC(=O)Cn1nc(/C=C/c2ccc(C)cc2)ccc1=O,-13.6%,-20.5%,8.2,27.5
COc1ccc2c(c1)CCC/C2=N\NC(=O)c1ccoc1C,-12.4%,22.9%,85.7*,+
COC(=O)CSC1=C(C#N)C(=O)NC(c2ccccc2)S1 (stereo not given),?,7.94µM*,7.8,-1.8
O=C(CSc1nc(-c2ccco2)nc2cc(=O)[nH]n12)Nc1ccccc1F,-28.5%,-14.3%,nt,nt
NS(=O)(=O)c1ccc(NC(=O)CSC2CCCCC2)cc1,-22.7%,15.7%,15.5,39.9
CCCCNC(=O)Cn1c(=O)cc(C)c2c(C)nn(-c3ccc(CC)cc3)c21,4.0%,-15.3%,nt,nt
Cc1ccc(C)c(NC(=O)CCc2c(C)n(C)c3cc(-c4ccccc4C)nn3c2=O)c1,-7.0%,-2.0%,nt,nt
CCOC(=O)c1cccc(NS(=O)(=O)c2cc(-c3cnc(C4CC4)o3)ccc2C)c1,3.7%,15.7%,nt,nt
O=C(Nc1ccc(F)c(Cl)c1)N1CCN(C(=O)c2nsc3ccccc23)CC1,9.2%,12.5%,nt,nt
Cc1ccc(-c2cc(=O)c3cc(F)ccc3[nH]2)cc1,1.0%,35.3%,15.7*,17.7
Cc1cccc(N2C(=O)C(CC(=O)Nc3cccc(F)c3)N(Cc3cccs3)C2=O)c1 (stereo not given),3.3%,11.5%,nt,nt
Clc1ccccc1Cc1noc(CN2CCSCC2)n1,1.6%[57.1 µM],12.4%,12.1*,39.6
CCc1nnc(NC(=O)C(=O)c2cc(C)n(-c3ccccc3)c2C)s1,-3.8%,?,nt,nt
CC1=CC(C)(C)Nc2ccc(OC(=O)c3ccco3)cc21,-20.1%,nt,17.3*,37.6
Fc1cccc(Nc2ncnc3c2cnn3-c2ccccc2)c1,8.2%,-16.7%,30.2*,79.8*
SMILES,Sm TGR inh,FMDV inh,CHX counter,Shiga toxin inh
COc1ccc2ccccc2c1CN1CCOc2ccc(CN3CCN(CCO)CC3)cc2C1,nt,-5.4%,nt,nt
C=CCCN(C(C)C(=O)OC)S(=O)(=O)c1ccccc1Br (stereo not given),nt,nt,-0.7,-7.8
CS(=O)(=O)N(CC(=O)Nc1ccccc1C(=O)NCCc1ccccc1)c1ccc2c(c1)OCCO2,-34.5%,39.5%,35.1*,80.4
Cc1oc(-c2cccc(Br)c2)nc1Cn1c(SCc2cccc(F)c2)nc2cccnc21,2.0%,-18.7%,nt,nt
O=C(NCCc1ccccc1)C(=O)NCC(c1ccco1)S(=O)(=O)c1cccs1 (stereo not given),20µM*,-18.5%,nt,nt
Cc1ccc(/C=C/C(=O)N2CCN(S(=O)(=O)/C=C/c3ccccc3)CC2)o1,14.1µM*,-7.6%,1.0,13.2
